The first assay deals with PIK3C2G. The following applies: concentration: 1 μM,replicates: in singlicate; n = 1.
`CCCC(=O)Nc1n[nH]c2ncccc12` [SB-601436]: the “%Inh” value was found to be 0%.

Consider `O=C(NOCC1CC1)c1cc(Br)c(F)c(F)c1Nc1ccc(I)cc1Cl`, for which the “%Inh” value was 0%.

Regarding `CS(=O)(=O)Nc1ccc(-c2ccnc3[nH]ccc23)cc1` [GSK993273], the “%Inh” value was found to be 3%.

In the case of `Cn1ccc2ncnc(Oc3ccc(NC(=O)Nc4cccc(C(F)(F)F)c4)c(Cl)c3)c21`, the “%Inh” value was found to be 5%.

Consider `CN1CCN(CCCNc2nccc(-c3c(-c4ccc(F)cc4)nn4cc(C(N)=O)ccc34)n2)CC1` [GW622475], for which the “%Inh” value is given as 0%.

`O=C(Nc1cccc(C(F)(F)F)c1)c1cccc(Oc2ccc3nccn3n2)c1`: the “%Inh” value was 13%.

In the case of `COc1ccc(Nc2nccc(N3CCC(NC(=O)c4cccc(C#N)c4)C3)n2)cc1` (centres unmarked) [GSK1379730], the “%Inh” value was 0%.

With `Cc1ccc2c(-c3ccnc(Nc4ccc(C(F)(F)F)cc4)n3)cnn2n1` [GW819776], the “%Inh” value was 0%.

`CN1CCN(CCNc2nc3cc(Oc4ccc(NC(=O)Nc5cc(C(F)(F)F)ccc5F)cc4)ccc3[nH]2)CC1.Cl.Cl` [GW768504]: the “%Inh” value was 0%.

For the compound `Cc1n[nH]c2cc(Nc3ccnc(Nc4cccc(CN5CCOCC5)c4)n3)ccc12` [GW682569], the “%Inh” value came to 0%.

For `CN(c1ccc2c(c1)nc(NCc1ccc(F)cc1)n2C)c1ccnc(Nc2ccc(CS(C)(=O)=O)cc2)n1.Cl` [GW813244], the “%Inh” value was 0%.

Consider `CCOC(=O)N1CCC(n2cnc(-c3ccc(F)cc3)c2-c2ccnc(N)n2)CC1` [SB-219952], for which the “%Inh” value is listed as 69%.

On to `O=C(Nc1cccc(Oc2ccc3nccn3n2)c1)Nc1cccc(C(F)(F)F)c1`, for which the “%Inh” value is 0%.

In the case of `Cc1cccc(-c2nc(Nc3ccncc3)c3sccc3n2)n1` [GW869641], the “%Inh” value was 40%.

Regarding `C[C@@H](Oc1cc(-n2cnc3ccc(-c4ccncc4)cc32)sc1C(N)=O)c1ccccc1Cl` [GSK483724], the “%Inh” value was determined as 6%.

On to `CN(c1ccccc1CNc1nc(Nc2ccc3c(c2)CC(=O)N3)ncc1C(F)(F)F)S(C)(=O)=O`, for which the “%Inh” value stood at 0%.

For `C[C@@H]1CNc2c(sc3ccc4nc(-c5ccc(O)cc5)ccc4c23)C(=O)N1`, the “%Inh” value turned out to be 28%.

Turning to `Cn1ccc2ncnc(Oc3ccc(NC(=O)Nc4ccnc(C(F)(F)F)c4)c(Cl)c3)c21`, the “%Inh” value stood at 13%.

Take `CCn1c(-c2nonc2N)nc2cncc(Br)c21` [SB-738004]: the “%Inh” value came out at 12%.

For `N#Cc1cccc(C(=O)NC2CCN(c3ccnc(Nc4ccc(F)cc4)n3)C2)c1` (centres unmarked) [GSK1379708], the “%Inh” value amounted to 0%.

Turning to `Cc1ccc(C(=O)Nc2ccc(Oc3ccc4nc(NC(=O)C5CC5)cn4c3)c(F)c2)c(=O)n1-c1ccccc1`, the “%Inh” value is reported as 0%.

On to `CCNCC(Cc1ccccc1)NC(=O)c1cc(Br)c(-c2ccnc3[nH]ccc23)s1.Cl.Cl` (centres unmarked) [GSK1383280], for which the “%Inh” value came out at 0%.

In the case of `COc1cccc(C2=C(Nc3cccc(Cl)c3)C(=O)NC2=O)c1` [SB-341556], the “%Inh” value was found to be 0%.

As to `NC(=O)c1ccc(-c2cc3ncnc(SCC(=O)O)c3s2)cc1`, the “%Inh” value is reported as 20%.

Turning to `Cc1ccc(CC(=O)N2CCc3cc(-c4cn(C)c5ncnc(N)c45)ccc32)cc1` [GSK2634758], the “%Inh” value is on record as 4%.

As for `Cl.Nc1n[nH]c2cc(-c3ccccn3)ccc12` [GSK2189892], the “%Inh” value came to 0%.

For the compound `CCn1c(-c2nonc2N)nc2cncc(CNC3CCNCC3)c21.Cl` [SB-747651], the “%Inh” value came to 0%.

In the case of `NC(=O)Nc1sc(-c2ccc(F)cc2)cc1C(N)=O` [GW789449], the “%Inh” value worked out at 19%.

For `Cn1cc(-c2cccc3c(N)c(C(N)=O)nnc23)cn1`, the “%Inh” value was 26%.

For `CN(c1cccc(CNc2nc(Nc3ccc4c(c3)CC(=O)N4)ncc2C(F)(F)F)c1)S(C)(=O)=O`, the “%Inh” value came to 0%.

With `CC(=O)Nc1nc2cnc(Nc3cc(NC(=O)c4cccc(CC(C)(C)C#N)c4)ccc3C)nc2s1`, the “%Inh” value was determined as 60%.

With `c1ccc(Oc2ccc(Nc3ccnc4ccc(-c5ccccn5)cc34)cc2)cc1` [GW407034], the “%Inh” value came to 0%.

Turning to `Cc1ccc(Nc2ccnc(Nc3ccc4c(c3)CS(=O)(=O)C4)n2)cc1O.Cl` [GW579362], the “%Inh” value is reported as 42%.

Take `CC(C)c1nc(-c2cccc(NS(=O)(=O)c3ccccc3)c2)c(-c2ccnc(Nc3ccc4c(c3)CN(C)CC4)n2)s1` [GSK1649598]: the “%Inh” value turned out to be 0%.

Regarding `O=C(NCC1CC1)c1ccc(-c2cc(C(=O)NC3CC3)ccc2F)cc1` [GW810445], the “%Inh” value is reported as 0%.

Take `CC(C)S(=O)(=O)N1CCN(Cc2ccc3c(c2)nc(NC(=O)c2ccsc2)n3C[C@H](O)c2ccccc2)CC1` [GW635815]: the “%Inh” value worked out at 0%.

As for `Cc1ccn2nc(-c3ccc(F)cc3)c(-c3ccncc3)c2c1.Cl` [GW457859], the “%Inh” value turned out to be 20%.

Another assay deals with PIK3CA. As to conditions: concentration: 1 μM,replicates: in singlicate; n = 1.
`CCCC(=O)Nc1n[nH]c2ncccc12` [SB-601436]: the “%Inh” value stood at 0%.

For `O=C(NOCC1CC1)c1cc(Br)c(F)c(F)c1Nc1ccc(I)cc1Cl`, the “%Inh” value was found to be 0%.

As for `CS(=O)(=O)Nc1ccc(-c2ccnc3[nH]ccc23)cc1` [GSK993273], the “%Inh” value amounted to 0%.

For the compound `Cn1ccc2ncnc(Oc3ccc(NC(=O)Nc4cccc(C(F)(F)F)c4)c(Cl)c3)c21`, the “%Inh” value was 0%.

As to `CN1CCN(CCCNc2nccc(-c3c(-c4ccc(F)cc4)nn4cc(C(N)=O)ccc34)n2)CC1` [GW622475], the “%Inh” value amounted to 0%.

On to `O=C(Nc1cccc(C(F)(F)F)c1)c1cccc(Oc2ccc3nccn3n2)c1`, for which the “%Inh” value was 98.1%.

Turning to `COc1ccc(Nc2nccc(N3CCC(NC(=O)c4cccc(C#N)c4)C3)n2)cc1` (centres unmarked) [GSK1379730], the “%Inh” value worked out at 0%.

As for `Cc1ccc2c(-c3ccnc(Nc4ccc(C(F)(F)F)cc4)n3)cnn2n1` [GW819776], the “%Inh” value was 2%.

With `CN1CCN(CCNc2nc3cc(Oc4ccc(NC(=O)Nc5cc(C(F)(F)F)ccc5F)cc4)ccc3[nH]2)CC1.Cl.Cl` [GW768504], the “%Inh” value is listed as 0%.

For `Cc1n[nH]c2cc(Nc3ccnc(Nc4cccc(CN5CCOCC5)c4)n3)ccc12` [GW682569], the “%Inh” value was 3%.

Turning to `CN(c1ccc2c(c1)nc(NCc1ccc(F)cc1)n2C)c1ccnc(Nc2ccc(CS(C)(=O)=O)cc2)n1.Cl` [GW813244], the “%Inh” value was found to be 27%.

As to `CCOC(=O)N1CCC(n2cnc(-c3ccc(F)cc3)c2-c2ccnc(N)n2)CC1` [SB-219952], the “%Inh” value is listed as 15%.

As to `O=C(Nc1cccc(Oc2ccc3nccn3n2)c1)Nc1cccc(C(F)(F)F)c1`, the “%Inh” value came to 0%.

`Cc1cccc(-c2nc(Nc3ccncc3)c3sccc3n2)n1` [GW869641]: the “%Inh” value is recorded as 33%.

In the case of `C[C@@H](Oc1cc(-n2cnc3ccc(-c4ccncc4)cc32)sc1C(N)=O)c1ccccc1Cl` [GSK483724], the “%Inh” value amounted to 53%.

On to `CN(c1ccccc1CNc1nc(Nc2ccc3c(c2)CC(=O)N3)ncc1C(F)(F)F)S(C)(=O)=O`, for which the “%Inh” value came out at 0%.

As for `C[C@@H]1CNc2c(sc3ccc4nc(-c5ccc(O)cc5)ccc4c23)C(=O)N1`, the “%Inh” value was found to be 5%.

On to `Cn1ccc2ncnc(Oc3ccc(NC(=O)Nc4ccnc(C(F)(F)F)c4)c(Cl)c3)c21`, for which the “%Inh” value is 0%.

Regarding `CCn1c(-c2nonc2N)nc2cncc(Br)c21` [SB-738004], the “%Inh” value came out at 0%.

On to `N#Cc1cccc(C(=O)NC2CCN(c3ccnc(Nc4ccc(F)cc4)n3)C2)c1` (centres unmarked) [GSK1379708], for which the “%Inh” value is reported as 0%.

With `Cc1ccc(C(=O)Nc2ccc(Oc3ccc4nc(NC(=O)C5CC5)cn4c3)c(F)c2)c(=O)n1-c1ccccc1`, the “%Inh” value was 0%.

`CCNCC(Cc1ccccc1)NC(=O)c1cc(Br)c(-c2ccnc3[nH]ccc23)s1.Cl.Cl` (centres unmarked) [GSK1383280]: the “%Inh” value came out at 0%.

For `COc1cccc(C2=C(Nc3cccc(Cl)c3)C(=O)NC2=O)c1` [SB-341556], the “%Inh” value came to 1%.

As to `NC(=O)c1ccc(-c2cc3ncnc(SCC(=O)O)c3s2)cc1`, the “%Inh” value is given as 0%.

For `Cc1ccc(CC(=O)N2CCc3cc(-c4cn(C)c5ncnc(N)c45)ccc32)cc1` [GSK2634758], the “%Inh” value came out at 0%.

Regarding `Cl.Nc1n[nH]c2cc(-c3ccccn3)ccc12` [GSK2189892], the “%Inh” value was found to be 0%.

Take `CCn1c(-c2nonc2N)nc2cncc(CNC3CCNCC3)c21.Cl` [SB-747651]: the “%Inh” value came to 0%.

For the compound `NC(=O)Nc1sc(-c2ccc(F)cc2)cc1C(N)=O` [GW789449], the “%Inh” value was found to be 0%.

In the case of `Cn1cc(-c2cccc3c(N)c(C(N)=O)nnc23)cn1`, the “%Inh” value came out at 0%.

Consider `CN(c1cccc(CNc2nc(Nc3ccc4c(c3)CC(=O)N4)ncc2C(F)(F)F)c1)S(C)(=O)=O`, for which the “%Inh” value was 0%.

For the compound `CC(=O)Nc1nc2cnc(Nc3cc(NC(=O)c4cccc(CC(C)(C)C#N)c4)ccc3C)nc2s1`, the “%Inh” value came out at 11%.

For the compound `c1ccc(Oc2ccc(Nc3ccnc4ccc(-c5ccccn5)cc34)cc2)cc1` [GW407034], the “%Inh” value was determined as 0%.

For the compound `Cc1ccc(Nc2ccnc(Nc3ccc4c(c3)CS(=O)(=O)C4)n2)cc1O.Cl` [GW579362], the “%Inh” value is listed as 2%.

Consider `CC(C)c1nc(-c2cccc(NS(=O)(=O)c3ccccc3)c2)c(-c2ccnc(Nc3ccc4c(c3)CN(C)CC4)n2)s1` [GSK1649598], for which the “%Inh” value was 10%.

Turning to `O=C(NCC1CC1)c1ccc(-c2cc(C(=O)NC3CC3)ccc2F)cc1` [GW810445], the “%Inh” value was 0%.

Consider `CC(C)S(=O)(=O)N1CCN(Cc2ccc3c(c2)nc(NC(=O)c2ccsc2)n3C[C@H](O)c2ccccc2)CC1` [GW635815], for which the “%Inh” value was found to be 0%.

Consider `Cc1ccn2nc(-c3ccc(F)cc3)c(-c3ccncc3)c2c1.Cl` [GW457859], for which the “%Inh” value is reported as 0%.

The values are drawn from paper PMC5540273 (PLoS ONE, 2017).
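Also: KINOMEscan kinase panel screen.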
